Laboratory results published in PubChem BioAssay AID651558 (National Center for Advancing Translational Sciences (NCATS), 2012).
The campaign covered roughly 1,200 compounds. About 480 (40%) were called active. Another 29% or so got no clear call; they are omitted. The call rests on the fitted dose curve; in most records, active means well fitted inhibition curve with a large enough effect; inconclusive means small, poorly fitted or top-dose-only effect; inactive means no such curve, though single readings can be large or run the other way. The list shows a part of the results.

test: qHTS Assay to Find Inhibitors of Chronic Active B-Cell Receptor Signaling: Hit Validation in Primary Screen; conditions: ABC-DLBCL IkB-luc/CBR ratio luminescence, 4 h; series mostly up to 46.1 µM; activity change, negative = inhibition: at the top concentration; further: nearly all actives have a fitted effect of over 75% in size
Excerpt: Diffuse large B-cell lymphoma (DLBCL) is the most common category of non-Hodgkin lymphoma, with ~20,000 new cases per year in the United States. DLBCL should be regarded as a collection of different neoplasms. Microarray gene expression analysis has defined two principal types of DLBCL, named for their similarity to normal B cell stages or activation states: a germinal center B-cell (GCB) type, and an activated B-cell (ABC) type. In ABC-DLBCL, a constitutive high-level activity of the NF-kappaB family of transcription factors has been observed (1) and NF-kappaB target genes are more highly expressed in ABC primary tumors than in GCB tumors. Functional studies have shown a constitutive high-level activity of the IkappaB (inhibitor of kappa-B) kinase (IKK) complex. […] Further analysis of DLBCL primary tumors for NF-kappaB target gene expression imply that although CARD11 is required for constitutive IKK activity in all ABC-DLBCL lines, mutations in CARD11 may be the root cause of IKK activation only in lines or tumors with such mutations. In other words, CARD11 mutations may explain NF-kappaB activation in only 10% of ABC-DLBCL cases. […] This process has been termed 'chronic active BCR signaling' (CABS). The goal of this screen is to find small-molecule inhibitors of the CABS pathway found in ABC-DLBCL lines using a cell-based assay that measures IkappaBalpa stability, which has already been extensively validated in the OCI-Ly3 line (PubChem AID:445; REF: 4). […] A cell-sensor assay for I-kappa-B-alpha stabilization has been developed. The assay uses green (CBG68) and red (CBR) emitting beetle luciferases [Chroma-GloTM developed by Promega Corp.] where the green luciferase is fused to IkappaBalpha and the red luciferase is present in its native state. Both luciferase genes are stably present in the TMD8 human ABC DLBCL cell line, but their expression is under the control of tetracycline-inducible promoters. Following the addition of doxycycline to induce expression of the luciferases, the green luminescence in control cultures rises only slowly because the CBG fusion partner IkappaBalpha is targeted by IKK activity for rapid degradation. In contrast, green luminescence rises rapidly in the presence of proteasome inhibitors or IKK inhibitors. The rise in red luminescence of CBR is not affected by proteasome or IKK inhibitors, and serves as normalization for cell number and nonspecific effects. Compounds were screened as a concentration-titration series that ranged from 46 uM to 3 nM. NIH Molecular Libraries Probe Production Network [MLPCN] NIH Chemical Genomics Center [NCGC] MLPCN Grant: R03 DA031086 PI Name: Dr. R. Eric Davis
Cells were seeded in 1536-well plates at 5000 cells/4uL in IMDM medium containing 0.5% FBS, w/o phenol red, 1% penicillin/streptomycin. Then, 23 nL of compounds or DMSO were delivered to each well using a pin tool. One uL 20ng/ml doxycycline was then dispensed into white solid 1536-well plates and the plates were incubated at 37C/5% C02 in a cell incubator for 4 hrs. Then 4 uL luminescent substrate mix (in-house prepared: 150 mM Tris-Cl, pH 7.6, 3 mM MgCl2, 1% Triton X-100, 5 mM DTT, 0.2 mM CoA, 0.15 mM ATP, 5 mM D-luciferin, final concentrations) was added to each well. The plate was incubated at r.t. for 10-15 min. The plates were measured on a ViewLux plate reader for green luminescence (540/20 nm filter) and red luminescence (618/8 nm filter). The green and red luminescent signals were corrected for red and green luminescence filter overlap using previously determined filter calibration constants (determined using the procedure outlined in the Promega Technical Manual; REF 4). The %Activity was determined from the ratio of corrected green/red luminescent values. MG132 were used as control. Green luminescent and ratio %Activity was determined by normalizing to the difference in signal between basal cells (0% Activity) and cells incubated with 10 uM of the proteasome inhibitor MG-132 (100% Activity). […]
On the % scale 0 is the no-effect control and ±100 the full control effect; potency means the concentration at half of the fitted maximal effect.

Activity change, negative = inhibition, inactive:
Cc1ccc(C2OCC3(CO)COC(c4ccc(C)cc4)N23)cc1 (stereo not given) -6.87%
S=C(Nc1ccccc1Cl)N(Cc1ccccc1)Cc1ccccn1 -2.47%
CS(=O)(=O)C1=C(O)C(=O)N(c2ccccc2)C1c1ccccc1 (stereo not given) -8.86%
C=CCn1c(O)c(N=NC(=S)Nc2ccccc2F)c2cc(S(=O)(=O)N3CCOCC3)ccc21 27.2%
Cc1cccc(NC(=S)N=Nc2c(O)n(C)c3ccc(S(=O)(=O)N4CCOCC4)cc23)c1 -17.4%
Cc1ccc(C)c(-n2c3nc(=O)[nH]c(=O)c-3cc3cc([N+](=O)[O-])ccc32)c1 59.5%
O=C(Oc1c(CN2CCOCC2)cc(Cl)c2cccnc12)c1ccccc1F -6.62%
COc1cc(C(=O)O/N=C(\N)c2ccc([N+](=O)[O-])cc2)cc(OC)c1OC 51.1%
Nc1ncnc2c1ncn2[C@@H]1O[C@H](CNCc2cccc(C#Cc3ccccc3)c2)[C@@H](O)[C@H]1O -20.2%
Cc1ccc(NC(=O)C(=O)NCC2CCCN2S(=O)(=O)c2cccs2)cc1C (stereo not given) -23.6%
COc1ccc(-c2nn(C)c(=O)c3ccccc23)cc1CNS(C)(=O)=O -7.23%
CCC(=O)[C@@]1(C)[C@H](C)C[C@H]2[C@@H]3CCC4=CC(=O)C=C[C@]4(C)[C@H]3[C@@H](O)C[C@@]21C -30%
O=Cc1ccc(O)c2ncccc12 -2.92%
S=c1nc2ccccc2c2nc(-c3ccccc3Cl)[nH]n12 44.2%
Oc1ccc(CNc2ccccc2F)c2cccnc12 0.438%
O=C(CSc1cccc[n+]1[O-])CSc1cccc[n+]1[O-] -7%
COc1ccc(NC(=O)CSc2nc(N)c(C(=O)Nc3ccc(N(C)C)cc3)s2)cc1 -13.4%
COc1cc(NC(=S)NC(=O)c2ccccc2F)ccc1NC(=O)c1ccco1 41.4%
CNC(=S)N/N=C(\C)c1ccc(Cl)s1 -14.9%
Cn1c(=S)[nH]c2c(c1=O)C(C)(C)Cc1ccccc1-2 1.61%
COc1cccc(CN2c3ccc(Br)cc3C(=O)CS2(=O)=O)c1 6.37%
NNC(=O)c1[nH]c2ccc(Cl)cc2c1-c1ccccc1 -12.8%

Potency, active:
COc1ccc(C2=NOC(C(=O)NCc3ccc(F)cc3)C2)cc1 (stereo not given) 18.4 µM
Cc1ccccc1OCCc1c(C)[nH]c(=S)[nH]c1=O 11.6 µM
COc1ccc(/C=C/C(=O)c2cc(F)ccc2OC(=O)c2ccc(OC)c(OC)c2)cc1OC 23.1 µM
Cc1ccc(/C=N/NC(=O)c2cc(-c3cccnc3)nc3ccccc23)cc1 2.31 µM
CC1=Nc2cc(C(=O)NCCCOC(C)C)ccc2Sc2ccc(C)cc21 7.31 µM
CC1=C(C(=O)Nc2ccc(CC(=O)NCc3ccc(OC(C)C)cc3)cc2)SCCO1 1.3 µM
CCc1ccc(NC(=O)C(C)OC(=O)/C=C/c2ccc(O)c(OC)c2)cc1 (stereo not given) 20.6 µM
COc1ccc(CN2C[C@H]3CCCN3c3cc(Br)ccc3S2(=O)=O)cc1 6.51 µM
C=CCn1c(SCc2c(C)noc2C)nc2ccccc2c1=O 14.6 µM
O=[N+]([O-])c1ccccc1S(=O)(=O)Nc1cccc2cccnc12 13 µM
ClC(Cl)(Cl)c1nc2ccccc2n2nncc12 18.4 µM
COc1ccc(C(=O)n2c(-c3ccco3)nc3ccccc32)cc1 18.4 µM
Cc1noc(C)c1COc1ccc(CC(=O)NCc2ccccc2)cc1 14.6 µM
CCN1C(=O)c2cccc3c(NC(=O)c4ccc(OC)c(OC)c4)ccc1c23 10.3 µM
Cc1ccsc1/C=N/NC(=O)c1cc(-c2ccncc2)nc2ccccc12 1.64 µM
COc1ccc(C2CC(=O)Nc3cc(OC)c(OC)cc32)cc1Br (stereo not given) 20.6 µM
O=c1cc(-c2ccccc2)[nH]c2ccccc12 11.6 µM
CC1=Nc2cc(C(=O)NC3CCCCC3)ccc2Sc2ccc(Cl)cc21 2.31 µM
O=C1OCC2=C1C(c1ccc(F)cc1)c1cc3c(cc1N2)OCO3 (stereo not given) 0.116 µM
COc1ccc(/C=C/C(=O)c2cc(F)ccc2OC(=O)c2ccccc2OC)cc1OC 1.3 µM
CCC1=Nc2cc(C(=O)NCCCOC(C)C)ccc2Sc2ccc(C)cc21 2.59 µM
COc1ccccc1NC(=O)N1CCC(c2nc3cc(C)c(C)cc3[nH]2)CC1 5.17 µM
Cc1ccc(COC(=O)c2cc([N+](=O)[O-])ccc2N2CCOCC2)cc1 5.8 µM
Cn1cccc1/C=C1\SC(=Nc2ccc(O)cc2)NC1=O 1.03 µM
CNCc1ccccc1Sc1ccc(O)c(O)c1 23.1 µM
Oc1ccc(Nc2nc(-c3cccnc3)cs2)cc1 16.4 µM
Cc1ccc(Sc2c(CO)c(-c3ccccc3)nn2C)cc1 5.17 µM
Cc1c(CCC(=O)N2CCC[C@H]2C(=O)O)c(=O)oc2cc3oc4c(c3cc12)CCCC4 23.1 µM
